Screens deposited in PubChem BioAssay by National Center for Advancing Translational Sciences (NCATS).
Tau FP inhib = inhibitors of human tau fibril formation; P10636; Potency, µM (highest dose often 57.7 µM), for inactives: at the top dose activity, negative = inhibition, usual class: inhibitors; 0.39% of 280,000 active; K18 P301L tau heparin fibrillization, Alexa594 FP, 6 h; note: nearly all actives have a fitted effect of over 55% in size
Target sequence (P10636 561-689 P618L limits assumed): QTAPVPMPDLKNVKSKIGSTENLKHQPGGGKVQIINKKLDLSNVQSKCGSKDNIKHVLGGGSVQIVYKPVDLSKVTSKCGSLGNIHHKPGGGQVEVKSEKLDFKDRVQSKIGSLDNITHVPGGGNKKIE
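Human K18 P301L fragment (15 uM unlabeled plus 0.24 uM Alexa 594-labeled) in 100 mM sodium acetate pH 7 with compound, aggregation induced by 20 uM heparin for 6 hr at 37 C. ThT (30 uM) added for 1 hr, then Alexa 594 FP read.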
Tau ThT inhib = tau fibrillization inhibition (ThT binding) | 2.1% of 270,000 active | Potency, µM (series often up to 57.4 µM), inactives show top-dose activity, negative = inhibition, most hits filed as inhibitors | AID 1460 | recombinant tau K18 P301L, heparin-induced fibrillization, ThT fluorescence | P10636; note: nearly all actives have a fitted effect of over 55% in size
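Aggregation was driven by heparin (20 uM final) acting on recombinant tau […] bearing P301L in 100 mM sodium acetate pH 7; fibrils were detected with Thioflavin T.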
HPGD inh = inhibitors of human 15-hydroxyprostaglandin dehydrogenase (HPGD); P15428; purified HPGD, NADH fluorescence kinetic, PGE2 substrate; Potency, µM, for inactives: top-dose activity change, negative = inhibition, actives largely listed as inhibitors; 4.3% of 150,000 active; AID 894; active = well fitted inhibition curve with a large enough effect, not every such curve was filed as active; inconclusive = small, poorly fitted or top-dose-only effect, or another doubt; inactive = no such curve, though single readings can be large or run the other way
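NADH formation kinetics: reaction with 30 uM PGE2 and 1 mM NAD+ (final), 20 nM enzyme, Tris-HCl pH 8 with Tween 20, after 15 min compound preincubation at room temperature. Fluorescence change, last versus first of five reads.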
NPSR antag = antagonists of human neuropeptide S receptor cAMP signaling. Potency, µM (top dose mostly 38.3 µM), for the others: at the highest dose activity change, negative = inhibition, usual class: inhibitors. 1% of 220,000 active. AID 1461. CHO-NPSR cells, cAMP TR-FRET, antagonist mode; note: nearly all actives have a fitted effect of over 50% in size
Tau fluor cs = counter-screen for tau fibril formation inhibitors. AID 1463. tau K18 P301L (four-repeat tau fragment) Alexa594 fluorescence, heparin fibrillization. Potency, µM (highest dose often 57.7 µM), for inactives: at the highest dose activity change, negative = decrease. 0.93% of 280,000 active; note: nearly all actives have a fitted effect of over 55% in size
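Human K18 P301L tau (15 uM unlabeled plus 0.24 uM Alexa 594-labeled, final) in 100 mM sodium acetate pH 7 was mixed with compound and 20 uM heparin and incubated 6 hr at 37 C.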
ALDH1A1 block = ALDH1A1 (human) enzyme inhibition; P00352; Purified ALDH1A1, NADH fluorescence, propionaldehyde substrate; Potency, µM (doses to about 75.3 µM), inactives show at the top dose activity, negative = inhibition, most hits filed as inhibitors; 7.3% of 220,000 active; active = well fitted inhibition curve with a large enough effect, not every such curve was filed as active; inconclusive = small, poorly fitted or top-dose-only effect, or another doubt; inactive = no such curve, though single readings can be large or run the other way;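 note: plate controls were no enzyme wells and a reference inhibitor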
Target sequence (P00352 whole entry, looked up): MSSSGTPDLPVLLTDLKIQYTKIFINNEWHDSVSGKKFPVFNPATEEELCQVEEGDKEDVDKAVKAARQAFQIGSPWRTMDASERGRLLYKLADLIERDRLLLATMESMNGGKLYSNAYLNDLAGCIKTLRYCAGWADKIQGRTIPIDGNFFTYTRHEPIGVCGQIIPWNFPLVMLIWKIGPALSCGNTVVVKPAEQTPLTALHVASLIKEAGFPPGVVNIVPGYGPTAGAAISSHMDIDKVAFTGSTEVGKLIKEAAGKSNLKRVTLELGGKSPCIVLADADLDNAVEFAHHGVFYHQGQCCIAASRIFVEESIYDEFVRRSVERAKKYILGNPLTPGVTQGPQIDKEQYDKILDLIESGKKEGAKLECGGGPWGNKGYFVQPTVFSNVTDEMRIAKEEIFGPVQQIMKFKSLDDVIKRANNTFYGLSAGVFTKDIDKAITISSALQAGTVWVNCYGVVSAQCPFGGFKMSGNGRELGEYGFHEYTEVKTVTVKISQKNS
Numbers without * were called inactive; ? = inconclusive; nt = no result given; [ ] = dose if it differs, or a comment. An excerpt weighted towards active compounds, which were near 9.5% of everything screened. Unless noted, calls come from the whole dose curve; as a rule, active = well fitted curve in the direction sought with a large enough effect; inconclusive = small, poorly fitted or top-dose-only effect, or another doubt; inactive = no such curve, though single readings can be large; an effect the other way counts as inactive or inconclusive. Unless noted, % is set by controls: 0 for no effect and ±100 for the full control effect; potency is the fitted concentration of half-maximal effect.

SMILES	Tau FP inhib	Tau ThT inhib	HPGD inh	NPSR antag	Tau fluor cs	ALDH1A1 block
O=C(Nc1nc(=O)n(C(=O)C2CC2)s1)c1ccccc1	?	11µM*	-4%	-30%[46.1 µM]	-19%	-2%
CN1C2CCC1/C(=C/c1cccn1C)C(=O)/C2=C\c1cccn1C	-11%	-10%	28µM*	-23%	-21%	4%
COc1cc(NC(=O)c2cc(C3CC3)nc3c2c(C)nn3-c2ccc(C)cc2)cc(OC)c1	?	-1%	nt	nt	-23%	nt
O=C(CC(Nc1ccccc1Cl)C(=O)OCC(=O)c1cccs1)c1ccccc1 (centres undefined)	-1%	-13%	-20%	-21%[46.1 µM]	-24%	25µM*
O=C(CSCc1ccccc1Cl)NNC(=S)Nc1ccccc1	6%	-25%	-21%	-7%[46.1 µM]	-17%	14µM*
CCN1C(=O)[C@H]2[C@H]3[C@H](O)[C@H](O)C/C(=N/NC(=O)OCc4ccc(OC)cc4)[C@H]3CC[C@@H]2C1=O	-2%[11.6 µM]	-6%[11.5 µM]	nt	nt	2%[11.6 µM]	5%[13.5 µM]
S=c1[nH]c2ccc3ccccc3c2[nH]1	1%	-3%	nt	9%	0%	0%
O=C1C(c2ccc(F)cc2)N(C2CCCCC2)C(=O)CN1C1CCCC1 (centres undefined)	-1%	-4%	1%	-20%[46.1 µM]	-9%	?
Cc1cc(/C=N/NC(=O)c2cccc([N+](=O)[O-])c2)c(C)n1-c1ccc(Cl)cc1Cl	5%	?	-20%	11%[46.1 µM]	?	?
COc1ccccc1N(CC(=O)NC(C)(C)C)S(=O)(=O)c1cccs1	-10%	-3%	-15%	3%	-3%	1%
CCCCC(=O)N1CCN(c2ccc(OC)cc2[N+](=O)[O-])CC1	9%	?	14µM*	-6%	-12%	?
Cc1ccc(C(=O)Nc2nc(=O)n(C(=O)c3ccccc3C)s2)cc1	?	14µM*	-12%	-21%[46.1 µM]	-23%	?
CCOc1cc(CNCCSc2nnnn2-c2ccccc2)ccc1OC	0%	-2%	nt	nt	-2%	nt
CCN1CCN(C(=S)NCC2CCCO2)CC1 (centres undefined)	3%	-2%	nt	2%	-8%	0.5µM*
CC(C)(C)N=C1NN=C(c2cc3ccccc3o2)CS1	-12%	?	nt	?	-28%	22µM*
CCNc1ccc(Br)cc(C(=O)/C=C/c2ccc(Cl)cc2)c1=O	?	14µM*	?	-52%	?	25µM*
O=C(Nc1ccc(C(=O)N2CCCCC2)cc1)C1CCCCC1	-15%	-12%	2µM*	-8%[46.1 µM]	-8%	?
COc1ccc(C(=O)c2cc([N+](=O)[O-])ccc2N2CCCC2)cc1	-1%	?	-5%	-30%	?	-2%
CSc1nc(O)c(C(c2cccc([N+](=O)[O-])c2)c2c(O)nc(SC)[nH]c2=O)c(=O)[nH]1	?	11µM*	nt	4%	-28%	-3%
CC(=O)Nc1ccc(-n2nnnc2SCC(=O)N2CCN(C(=O)c3ccco3)CC2)cc1	-14%	-10%	-14%	-10%[46.1 µM]	-15%	?
COc1ccccc1N(CC(=O)NCC1CCCO1)C(=O)CNS(=O)(=O)c1ccc(Cl)cc1 (centres undefined)	-1%	nt	nt	-1%	-3%	nt
CC(C)(C)N1C(=O)c2ccc(C(=O)O)cc2C1=O	4%	-3%	-19%	-11%[46.1 µM]	2%	11%
Cc1noc(/C=C/N(C)C)c1S(=O)(=O)N1CCc2ccccc21	6%	?	-30%	-18%[46.1 µM]	-24%	5.6µM*
CN(C)/C=C(/C(=O)c1ccc(Cl)cc1)S(=O)(=O)c1ccc(Cl)cc1	-17%	5%	-18%	-4%[46.1 µM]	-4%	-1%
O=c1cc(-c2ccc(O)cc2)oc2ccccc12	6%	-11%	nt	-9%	-7%	-5%
SMILES	Tau FP inhib	Tau ThT inhib	HPGD inh	NPSR antag	Tau fluor cs	ALDH1A1 block
O=C1CN(C(=O)c2ccccc2F)c2ccccc2N1	0%	-1%	-1%	-7%[46.1 µM]	3%	-2%
O=C(C#Cc1cccc([N+](=O)[O-])c1)c1ccccc1	-11%	?	-16%	3.2µM*	?	3.5µM*
COCCCNC(=O)Nc1cc(C(=O)NCc2ccc(OC)cc2)ccc1N1CCCC1	6%	4%	nt	nt	0%	nt
O=C(CCNc1cc(Cl)cc(Cl)c1)c1ccco1	9%	-11%	-16%	?	-26%	7.9µM*
Cc1ccc(CSc2nc3ccccc3cc2C=O)cc1	-1%	5%	5µM*	11%[46.1 µM]	1%	?
CCCOc1ccc(C(=O)Nc2cc(-c3nn4c(C)nnc4s3)ccc2C)cc1	-3%	8%	1.3µM*	3%[46.1 µM]	0%	-6%
O=C(O)c1ccccc1	nt	nt	-5%	nt	nt	-1%
CC(C)(C)c1ccc(OC2C(O)COC2/C=C/C#Cc2ccccc2)cc1 (centres undefined)	-2%[11.6 µM]	-22%[11.5 µM]	nt	nt	-26%[11.6 µM]	?
CCc1ccc(NC(=O)CCc2nc3ccccc3[nH]2)cc1	5%	4%	nt	4%	7%	-2%
NC(=O)CSc1ccc(F)cc1	-3%	0%	nt	5%	1%	1%
CCOc1ccc(C2C(C(=O)OC)=C(C)NC3=C2C(=O)c2ccccc23)cc1OC (centres undefined)	-5%	?	nt	nt	16µM*[quencher]	nt
O=C(Oc1ccc(-c2cnc3ccccc3n2)cc1)c1cc([N+](=O)[O-])ccc1Cl	-8%	?	-15%	6%[46.1 µM]	-25%	0.22µM*
COc1cc(CN(C(=O)c2ccccc2)c2ccccn2)cc(OC)c1OC	0%	2%	nt	nt	-1%	nt
O=C(CN1CCOCC1)N1CCCc2ccccc21	-2%	6%	nt	7%	4%	7.9µM*
CC(c1ccccc1)C1C(C#N)=C(N)SC(N)=C1C#N (centres undefined)	-5%	?	nt	5%[46.1 µM]	-9%	20µM*
S=c1[nH]nc(-c2ccco2)n1/N=C/c1cccc(Cl)c1Cl	13%	?	2µM*	-13%	-17%	-4%
O=C(c1cccc(C(F)(F)F)c1)N1CCCCCC1	-2%	-7%	?	1%[46.1 µM]	-4%	12%
O=C(Nc1nnc(C23CC4CC(CC(C4)C2)C3)s1)c1ccc(N2C(=O)CCC2=O)cc1	-6%	-8%	-15%	-19%[46.1 µM]	-15%	14%
COc1ccc(-c2cc(-c3ccccc3)c(C#N)c(SCC(=O)Nc3ncc(C)s3)n2)cc1	28µM*	-9%	?	-29%	-28%	?
CCNC(=O)c1ccc(-n2c(-c3ccccc3)cc3c2CCCCC3)cc1	11µM*	21%	nt	nt	?	nt
Cc1cccc(C)c1NC(=O)CSc1nnc(-c2ccco2)c(-c2ccco2)n1	?	25µM*	28µM*	-12%[46.1 µM]	?	7.1µM*
